# TRHR PAM: TRH receptor (human) allosteric enhancement; AID 493056; TRHR cells, fluo-8 calcium fluorescence, EC20 TRH enhancement; enhancement, % at 2 µM; actives 0.66% (n = 360,000); in the data active = enhancement above about 30%; also: 0% is about no effect
# Target sequence (P34981 whole entry, looked up): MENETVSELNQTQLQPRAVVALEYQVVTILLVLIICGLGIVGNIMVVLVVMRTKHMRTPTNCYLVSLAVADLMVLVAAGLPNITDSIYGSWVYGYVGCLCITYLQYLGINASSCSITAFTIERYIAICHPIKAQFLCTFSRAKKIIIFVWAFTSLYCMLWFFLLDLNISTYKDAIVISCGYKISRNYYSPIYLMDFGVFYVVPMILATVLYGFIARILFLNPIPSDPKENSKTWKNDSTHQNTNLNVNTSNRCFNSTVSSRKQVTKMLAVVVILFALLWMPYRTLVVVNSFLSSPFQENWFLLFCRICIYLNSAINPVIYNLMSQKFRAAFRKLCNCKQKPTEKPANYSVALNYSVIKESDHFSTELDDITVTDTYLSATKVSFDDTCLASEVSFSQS
#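 Enhancer read-out: after compound pinning and an initial kinetic agonist-mode read, an EC20 of TRH (10 nM final) was injected and fluo-8 calcium signal (Ex 480/Em 530) followed at 1 s/cycle for 100 cycles in TRHR-expressing cells.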
# D1 PAM: enhances dopamine response at the human D1 receptor | P21728 | HEK293 TREx D1 cells, calcium flux, dopamine EC20 potentiation | potentiation, % at 10 µM | actives 0.036% (n = 360,000); in the data active = potentiation above about 30%; also: 0% is about no effect
# TRHR agonist: TRH receptor (human) agonism; activation, % at 2 µM; P34981; TRHR cells, calcium flux fluo-8, FDSS agonist mode; actives 0.18% (n = 360,000); also: 0% is about no effect
#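 TRHR-expressing cells loaded with fluo-8 calcium dye; 23 nL library compound pin-transferred, kinetic FDSS fluorescence (Ex 480/Em 530) recorded about 180 s for agonist-induced calcium release, before a 10 nM TRH EC20 addition for potentiator mode.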
# D1 agonist: activates the human D1 dopamine receptor. P21728. HEK293 T-REx D1 cells, calcium flux, agonist mode. activation, % at 2 µM. actives 1% (n = 360,000); also: 0% is about no effect
#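 Agonism was scored from calcium flux recorded over 180 s (1 read/s) after pintool compound addition, following a 10-cycle baseline. Cells were inducible force-coupled HEK293 TREx D1, plated overnight at 30 C and loaded with no-wash calcium dye.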
# D1 antag: antagonists of human D1 dopamine receptor; HEK293 TREx D1 cells, calcium flux, dopamine EC80; stronger effect = lower value; activity change, negative = inhibition, % at 10 µM; actives 3.2% (n = 360,000); AID 504652; in the data active = activity change below about -30%; also: % is scaled to controls: 0 for no effect and ±100 for the full control effect
#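 Kinetic fluorescence of a calcium dye serves as the read-out. D1-expressing Hek293 Trex cells, induced overnight at 30 C, are exposed to compound for 180 s before an EC80 dopamine addition, then read 180 s further.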
# Starred values were filed as active, the others as inactive; nt = no result shown; ! = a repeat was not active. An excerpt weighted towards active compounds, which were near 4.7% of everything screened. Rule as the data show it, unless noted: active = activation above about 30%; inactive = the rest.
SMILES,TRHR PAM,D1 PAM,TRHR agonist,D1 agonist,D1 antag
COc1ccccc1OCC(=O)N(Cc1ccco1)Cc1ccccc1F,-3,4,-1,0,-17
O=S(=O)(Nc1nc2ccccc2nc1Nc1ccc(N2CCOCC2)cc1)c1cc(Cl)ccc1Cl,-4,-8,0,15,-50*
Cc1cccc(NC(=O)CC2SC(=NC3CCCCC3)NC2=O)c1 (configuration not stated),3,-1,0,2,-33*
CC(NC(=O)CCn1ccc2cc(S(=O)(=O)N3CCCC3)ccc21)c1ccccc1 (configuration not stated),-3,-4,0,2,6
CCNC(=S)NNC(=O)c1cc(-c2ccccc2C)nc2ccccc12,-7,5,-1,1,-11
Cc1ccc(Cn2nnc(C(=O)Nc3cc(C)ccc3C)c2N)cc1,-1,5,5,40*,4
O=C(Nc1ccnn1C1CCN(Cc2ccc(Cl)cc2)CC1)C1CCCC1,-1,-3,0,9,-6
C/C(=C\c1ccccc1)C(=O)c1c(C)cc(C)[nH]c1=O,32*,3,1,-3,21
COC(=O)c1cccc(NC(=O)Nc2ccc(Cl)cc2)c1,-10,-3,3,26,-35*
CCN(CC)CCNC(=O)Cn1c(=O)c2cccn2c2ccc(F)cc21,1,-2,1,3,-12
CCN(CC(=O)Nc1sc2c(c1C#N)CCC(C)C2)CC(=O)NC1CCS(=O)(=O)C1 (configuration not stated),13,-13,6,9,-60*
Cc1ccc(-c2c(C)c(-c3ccc(F)cc3)nc(N)c2C#N)o1,-5,-8,0,8,-31*
O=C(O)c1cccnc1SCc1cccc(Cl)c1,-27,-13,0,1,-40*!
Cc1nc(-c2cccnc2)sc1CCNS(=O)(=O)c1ccc(F)cc1,0,-4,0,2,-9
O=c1[nH]c(=O)n(Cc2ccco2)c2c1C(C(F)(F)F)(C(F)(F)F)N=C(c1ccc(F)cc1)N2,3,-3,-1,37*,nt
CSc1nc2cc(S(=O)(=O)N3CCOCC3)ccc2s1,-7,-3,-2,7,0
Cc1cc(C)c(S(=O)(=O)NCc2ccc3c(c2)OCO3)c(C)c1,4,-6,-1,8,-36*
Cc1nnc2c(N3CCN(CCO)CC3)nc3ccccc3n12,4,-1,1,4,-6
CC(C)NCC(O)Cn1c2c(c3ccccc31)CCc1c-2cnn1-c1ccccc1 (configuration not stated),23,-5,2,25,3
COc1ccc(-n2c3c(c(=O)[nH]c2=O)C(NC(C)=O)(C(F)(F)F)C(=O)N3)cc1 (configuration not stated),2,-3,1,2,-54*!
CCN1Cc2c(/C=C/c3ccccc3)nc3ccc(OC)cc3c2N(c2cccc(Cl)c2)C1,-4,-13,5,6,-63*
Cc1ccccc1C1CCCN(C(=O)c2cc(COc3c(F)cccc3F)on2)C1 (configuration not stated),-5,-6,3,16,-33*
Cc1cc(Br)ccc1NC(=O)C1(S(=O)(=O)c2ccc(Cl)cc2)CC1,0,0,-1,1,2
COc1ccccc1NC(=O)Cc1c(C(=O)O)[nH]c2ccc(Cl)cc12,0,0,0,31*,-22
Cc1ccc(C2CC(c3cccs3)=NN2S(=O)(=O)c2ccc(C)cc2)cc1 (configuration not stated),1,-1,2,7,-33*
SMILES,TRHR PAM,D1 PAM,TRHR agonist,D1 agonist,D1 antag
N#Cc1ccc(OCC(=O)OCC(=O)NCCC2=CCCCC2)cc1,-8,-11,0,-1,-12
CN1C(=O)/C(=C/c2ccc(OCc3ccc(F)cc3)cc2)N(C)C1=S,-1,-2,0,4,-2
Cc1c(C(=O)Nc2cccc(C(F)(F)F)c2)sc2nc[nH]c(=O)c12,4,1,-1,0,-5
COC(=O)C1=C(C)N(Cc2ccccc2)C(=NCCc2c[nH]c3ccccc23)N[C@H]1c1cccc(C(F)(F)F)c1,2,-4,1,12,6
CCCCCCCCC1=NCCc2c1[nH]c1ccccc21,6,-11,1,38*,-14
COC(=O)c1ccccc1-c1c2ccc(=N)cc-2oc2cc(N)ccc12,-18,-5,198*,507*,-56*
CN1CCC(OC(c2ccccc2)c2ccccc2)CC1,10,-5,-1,24,-37*
Cc1ccc(S(=O)(=O)NCCc2cn3ccsc3n2)cc1,2,1,0,0,-73*
CSc1nnc(N2C(=O)C(O)=C(C(=O)c3ccco3)C2c2ccccc2F)s1 (configuration not stated),3,2,23,98*,-1
CCc1ccc(NC(=O)CN(c2ccc(Cl)cc2)S(=O)(=O)c2ccsc2C(=O)OC)cc1,-2,0,-1,8,-15
CC(C(=O)Nc1ccccc1F)N1CCN(C)CC1 (configuration not stated),30*,-3,-1,1,-16
CCc1ccc(S(=O)(=O)Nc2ccc3oc(C)c(C(=O)OCCOC)c3c2)cc1,3,1,0,22,-43*
CCCn1cc(S(=O)(=O)c2cc(C)ccc2C)c(=O)c2cc(F)c(N3CCN(CC)CC3)cc21,4,7,0,-1,9
Fc1ccc(C2=CC(c3ccc(Br)o3)n3ncnc3N2)cc1 (configuration not stated),-2,2,4,7,-22
Cc1ccc(CNC(=O)C2CCCN(S(=O)(=O)c3ccc4c(c3)oc(=O)n4C)C2)cc1 (configuration not stated),2,-4,1,2,-23
CC(=O)N[C@H](C(=O)N[C@@H](C)C(=O)N[C@H](C#N)CC(=O)O)C(C)C,2,2,-1,2,-10
CCCCCC(O)CCc1n[nH]c(=S)n1-c1ccccc1 (configuration not stated),2,-1,0,1,11
O=C(Nc1ccc(F)cc1)C(Sc1nc2ccccc2[nH]1)c1ccccc1 (configuration not stated),-3,-4,0,11,-42*
CCCCN(C)CCNC(=O)c1ccc2c(=O)n(CCc3ccccc3)c(=O)[nH]c2c1,4,-1,0,-1,-17
Cc1ccc(NC(=O)c2c(F)cccc2Cl)cc1NS(C)(=O)=O,38*,-1,0,3,-3
COc1ccccc1NC(=O)C(OC(=O)CNC(=O)c1ccccc1)c1ccccc1 (configuration not stated),-5,-5,-2,0,21
Cc1cc(C)nc(NC(=O)c2c(-c3c(Cl)cccc3Cl)noc2C)n1,15,-4,0,-1,13
CCOC(=O)N1CCN(C(=O)CSc2nc3c([nH]c4ccccc43)c(=O)n2CC)CC1,0,4,-1,0,-36*

# Compound activity deposited in PubChem by National Center for Advancing Translational Sciences (NCATS).
